Source: PubChem
KCNQ2 enhance: KCNQ2 (rat) channel potentiation. 310,000 tested, 0.54% active. AID 2239. CHO-K1 KCNQ2, FluxOR thallium flux fluorescence; hits give high values. B-score at 10 µM;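 active means fluorescence ratio B-score at least 3 SD of library B-scores, with initial fluorescence B-score within 3 of them, cut at about 5.3 in these data; same plate scores as AID 2156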;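 further: B-score of peak minus minimum over baseline fluorescence ratio after K+ and Tl+ stimulus; positive B-score means potentiation of KCNQ2 with more thallium influx and brighter signal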
Target sequence (O88943 whole entry, looked up): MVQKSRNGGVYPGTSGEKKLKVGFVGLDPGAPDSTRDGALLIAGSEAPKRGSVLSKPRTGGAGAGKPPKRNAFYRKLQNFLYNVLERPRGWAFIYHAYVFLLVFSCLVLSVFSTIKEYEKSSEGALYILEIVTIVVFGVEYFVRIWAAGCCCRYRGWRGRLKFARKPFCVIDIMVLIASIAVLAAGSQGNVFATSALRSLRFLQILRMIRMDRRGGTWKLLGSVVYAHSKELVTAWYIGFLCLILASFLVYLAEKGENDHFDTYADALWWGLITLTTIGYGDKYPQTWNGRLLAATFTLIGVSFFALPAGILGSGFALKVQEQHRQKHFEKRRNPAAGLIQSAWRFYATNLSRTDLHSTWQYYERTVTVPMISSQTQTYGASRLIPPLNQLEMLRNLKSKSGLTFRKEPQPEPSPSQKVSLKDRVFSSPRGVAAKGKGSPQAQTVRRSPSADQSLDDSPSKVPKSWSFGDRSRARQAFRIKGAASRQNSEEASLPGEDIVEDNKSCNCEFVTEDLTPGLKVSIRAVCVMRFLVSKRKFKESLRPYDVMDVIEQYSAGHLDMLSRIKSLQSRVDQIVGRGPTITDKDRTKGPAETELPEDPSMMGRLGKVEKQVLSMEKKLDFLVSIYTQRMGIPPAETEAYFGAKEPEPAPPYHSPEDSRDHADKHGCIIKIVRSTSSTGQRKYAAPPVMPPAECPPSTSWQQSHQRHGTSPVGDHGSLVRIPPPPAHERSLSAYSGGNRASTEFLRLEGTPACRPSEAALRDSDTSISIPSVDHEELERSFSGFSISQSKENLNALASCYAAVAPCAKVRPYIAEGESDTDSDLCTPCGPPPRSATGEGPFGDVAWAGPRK
KCNQ2 block: inhibitors of rat KCNQ2 potassium channel. O88943. CHO-K1 KCNQ2, FluxOR thallium flux, 20 min; hits give low values. B-score at 10 µM. 310,000 tested, 1.1% active. AID 2156;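 active means fluorescence ratio B-score at most minus 3 library SDs, with starting brightness B-score within 2 library SDs, cut at about -5.5 in these data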
An asterisk follows results filed as active; i = inactive; nt = not tested or not shown. This is a sample that favours compounds with a hit; in the whole collection about 1.6% have one here.

SMILES | KCNQ2 enhance | KCNQ2 block
O=[N+]([O-])c1ccc2c(c1)C=C1CCCCC1(N1CCCCC1)O2 (centres undefined) | -5.7 | -5.7*
O=C(Nc1ccccc1N1CCCC1)C1CCN(S(=O)(=O)c2cccc(C(F)(F)F)c2)CC1 | nt | i
N=C1SCC(=O)N1c1ncc(Cc2ccc(F)cc2)s1 | 6.9* | i
Cc1ccc(C2(O)CN(c3ccccc3)C3=[N+]2CCS3)cc1 (centres undefined) | nt | i
O=C(O)c1cnc(-c2ccccc2)nc1Oc1ccccc1 | nt | i
CCOP(=O)(OCC)c1nc(-c2cccc3ccccc23)oc1N1CCOCC1 | nt | i
O=C(/C=C/c1ccccc1)NCc1ccc2c(c1)OCO2 | 2 | i
Cc1nn(-c2ccc(N3CCCCC3)nn2)c(C)c1CCC(=O)Nc1ccccc1F | 1.6 | i
O=C(Nc1cccc2ncccc12)C12CC3CC(CC(C3)C1)C2 | 1.2 | i
CCC(=O)Nc1nc2ccccc2n1CCN1CCOCC1 | nt | i
O=C(Nc1ccc(F)cc1)NC1CCCCCCC1 | 1.1 | i
C[C@@H]1CC=C[C@H]2[C@H]1C(=O)N(Cc1ccccc1)[C@H]2c1ccc(C(F)(F)F)cc1 | nt | i
CCC/C=C(\CCC)C(NC(=O)c1ccc(C(F)(F)F)cc1)c1ccccc1 (centres undefined) | -6.6 | -6.6*
CCN(CC(=O)NCc1ccc(Cl)cc1)C(=O)/C=C/c1ccco1 | 0.04 | i
N/C(=N\OC(=O)CC1CCCCC1)c1ccc(Br)cc1 | nt | i
CCOC(=O)CC1C(=O)NCCN1c1nc2ccc(C)cn2c(=O)c1/C=C1\SC(=S)N(C(C)CC)C1=O (centres undefined) | -7.7 | -7.7*
Cc1cc(C(F)(F)F)nc(SCC(=O)Nc2ccccc2)n1 | 0.13 | i
N#Cc1cccnc1N1CCC(C(N)=O)CC1 | 0.85 | i
O=C(Cc1cccs1)Nc1nc(-c2cccnc2)cs1 | 0.05 | i
COc1ccc(-c2csc(N=C(N)N)n2)cc1 | 1.3 | i
CC1=CC(C)(C)n2c(O)c(N=N)c3c(C)c(C)cc1c32 | -6.6 | -6.6*
O=C(COc1ccc(Br)cc1)N1CCC(c2ccccc2)C1 (centres undefined) | -5.6 | -5.6*
Cn1cnnc1Sc1ccc(C(=O)OCC(=O)NC2CC2)cc1[N+](=O)[O-] | 1.2 | i
CC(=O)Nc1cccc(NC(=O)CSc2ncc(-c3ccc(Cl)cc3)n2Cc2ccco2)c1 | -6.6 | -6.6*
Cc1c(C(=O)O)cccc1-c1ccc(C=O)o1 | nt | i
SMILES | KCNQ2 enhance | KCNQ2 block
COc1ccc(C(=O)NNC(=O)CSc2nnc(-c3cccnc3)o2)cc1 | 0.12 | i
CC(C)CN(C(=O)COC(=O)/C=C/c1cccs1)c1c(N)n(Cc2ccccc2)c(=O)[nH]c1=O | 0.85 | i
CCOc1ccccc1NC(=O)c1cccc2ccccc12 | -5.5 | -5.5*
CCNc1oc(-c2cccc3ccccc23)nc1C#N | nt | i
Cn1ncc(Cl)c1C(=O)N/N=C/c1ccccn1 | nt | i
COc1ccc(CN2CCC(Cc3ccccc3)CC2)cc1OC | 0.03 | i
Cc1nn(C)cc1C(=O)Nc1cc(Oc2ccc(Cl)cc2)cc([N+](=O)[O-])c1 | nt | i
CCCN(CCC)C(=O)C1CC(=O)OC12CCOC(C)(C)C2 (centres undefined) | 1.1 | i
COc1ccccc1Nc1nc(-c2cccc([N+](=O)[O-])c2)cs1 | 1.6 | i
CC(C)n1c(SCC(=O)Nc2ccccc2)nc2c1c(=O)n(C)c(=O)n2C | 2.1 | i
Cc1cc(Br)c(NC(=O)CCl)c(Br)c1 | 6* | i
Cc1ccccc1NS(=O)(=O)c1ccc(C(=O)NCC(c2ccco2)N2CCCCC2)cc1 (centres undefined) | -6.7 | -6.7*
CCCC1(C(=O)OC)NC(c2ccc(OC)cc2OC)C2C(=O)N(c3cccc(C(C)=O)c3)C(=O)C21 (centres undefined) | -5.9 | -5.9*
COc1ccccc1OCCCCCc1c(C)n[nH]c1C | nt | i
COCCN(Cc1ccco1)C(=O)Cn1ncc2c(=O)oc3ccccc3c21 | nt | i
CCn1c(C)cc(O)c(C(=O)Nc2cccc(Cl)c2)c1=O | 1.6 | i
Cc1cccc(/C=C2\Sc3ccc(C(=O)N4CCC(C)CC4)cc3N(C)C2=O)c1 | -6.5 | -6.5*
COc1ccc(C2c3c(oc4ccccc4c3=O)C(=O)N2CCCN2CCOCC2)cc1 (centres undefined) | nt | i
OC(c1cc(-c2ccc(Cl)cc2)nc2ccccc12)C1CCCCN1 (centres undefined) | -7.3 | -7.3*
Cc1cc(C)cc(NS(=O)(=O)c2ccc(-c3cnc(C4CC4)o3)cc2)c1 | nt | i
CC1CC(C)(C)N(C(=O)CSc2ccc(-c3ccc(F)cc3)nn2)c2ccccc21 (centres undefined) | -5.7 | -5.7*
O=C(COc1ccc([N+](=O)[O-])cc1Cl)NCC1CCCO1 (centres undefined) | 0.64 | i
CC1=NN(C(=O)c2ccccc2)C(O)(c2ccc(Br)cc2)C1 (centres undefined) | 1.1 | i
CCc1ccc(-c2cn3c(n2)SCC3)cc1 | nt | i
Cc1ccc(CN(Cc2ccccn2)C(=O)Nc2ccc(C)c(C)c2)cc1 | -6.8 | -6.8*
SMILES | KCNQ2 enhance | KCNQ2 block
COC1(OC)C(/C=C/c2ccc(C)cc2)C(C#N)(C#N)C1(OC)OC (centres undefined) | -7.5 | -7.5*
CC(C#Cc1c([C@@H](C)Oc2ccccc2)nnn1Cc1ccccc1)Oc1ccccc1 (some centres undefined) | -6.3 | -6.3*
Cc1occc1C(=O)NCCCCNC(=O)c1ccoc1C | 0.46 | i
CCOc1ccc2[nH]c(=O)c(C(c3nnnn3Cc3ccco3)N3CCC(C)CC3)cc2c1 (centres undefined) | 0.94 | i
Cc1ccc(-c2nnc(N3CCN(C(=O)c4cccs4)CC3)c3ccccc23)cc1 | nt | i
c1ccc(Cn2nnnc2CN2CCN(c3ncccn3)CC2)cc1 | 0.01 | i
CCc1c(C)nc(N2CCN(c3ccccc3)CC2)[nH]c1=O | 1.6 | i
COC(=O)CNC(c1ccccc1)c1cc(C)ccc1NC(=O)CNC(=O)OCc1ccccc1 (centres undefined) | -5.8 | -5.8*
CCCCOc1ccc(C(=O)N/C(=C\c2cccc([N+](=O)[O-])c2)C(=O)OC(C)C)cc1 | -6 | -6*
Cc1ccc(-n2c(SCc3cn4ccsc4n3)nc3ccccc3c2=O)cc1 | -5.6 | -5.6*
CCc1ccc(-c2nc(NC(=S)NC(=O)c3cccs3)sc2C)cc1 | 1.7 | i
CC1(C)CC(=O)C(=Cc2cn(CCC#N)nc2-c2ccc(Cl)cc2)C(=O)C1 | 3.8 | i
c1ccc(Nc2c3c(nc4ccccc24)CCC3)cc1 | 1.1 | i
Cn1cc(/C=C(\NC(=O)c2ccccc2Cl)C(=O)N2CCOCC2)c2ccccc21 | -7 | -7*
Clc1ccc(CN(Cc2ccccc2)C(c2cccs2)c2nnnn2C2CCCC2)cc1 (centres undefined) | nt | i
COC(=O)c1ccc(/C=N/N2CCN(Cc3ccc(C)cc3C)CC2)cc1 | -7.8 | -7.8*
CCCCCCCC(=O)Nc1cc(C(=O)NCCC)ccc1N1CCC2(CC1)CC(c1ccccc1)=NO2 | -6 | -6*
N#Cc1ccccc1Sc1ccccc1C(=O)OCC(=O)NC12CC3CC(CC(C3)C1)C2 | 6.3* | i
O=C(/C=C/c1cccc(Br)c1)N1CCN(c2ccccn2)CC1 | -7.6 | -7.6*
